DT40 TDP1 CPT: growth inhibition of DT40 Tdp1-/-;hTDP1 cells with camptothecin (screen for TDP1 inhibitors); chicken DT40 Tdp1-/-;hTDP1 cells + 20 nM CPT, ATP luminescence, 48 h; Potency, µM (highest dose often 46.2 µM), inactives show at the highest dose activity change, negative = growth inhibition, most hits filed as inhibitors; 420,000 tested, 12% active; AID 686979; further: potency means the concentration at half of the fitted maximal effect; on the % scale 0 is the no-effect control and ±100 the full control effect; nearly all actives have a fitted effect of over 55% in size
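Chicken DT40 Tdp1-/- cells stably complemented with human TDP1 were seeded at 400 cells/well in medium containing 20 nM camptothecin, exposed to pin-transferred compounds, and grown at 37 °C for at least 48 hr. Viability was read as ATP luminescence.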
IL1B secr inh: inflammasome signaling inhibition, IL-1 beta readout; THP-1 LPS/ATP IL-1B secretion, AlphaLISA, 16 h; stronger effect = lower value; activity change, % at 57.5 µM; 360,000 tested, 4.7% active; AID 743279; in the data active means activity change below about -50%; inconclusive means mostly about -30% to -49%; further: on the % scale 0 is the no-effect control and ±100 the full control effect
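THP-1 cells pretreated 1 hr with compounds (up to 57.5 uM final), then stimulated with LPS (250 ng/mL final) plus ATP (1.25 mM final); secreted IL-1B measured by AlphaLISA after 16 hr, decreased signal indicating inhibition.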
DT40 TDP1 no CPT: qHTS for Inhibitors of human tyrosyl-DNA phosphodiesterase 1 (TDP1): qHTS in cells in absence of CPT. DT40 Tdp1-/- hTDP1 cells, no CPT, ATP luminescence, 48 h. Potency, µM (series often up to 46.2 µM), for inactives: top-dose activity change, negative = growth inhibition, most hits filed as inhibitors. 420,000 tested, 15% active; further: potency means the concentration at half of the fitted maximal effect; on the % scale 0 is the no-effect control and ±100 the full control effect; nearly all actives have a fitted effect of over 55% in size
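A cellular qHTS used chicken DT40 cells lacking endogenous Tdp1 but carrying stably transfected human TDP1. Compounds were applied without camptothecin, and cell growth kinetics were judged by ATP-dependent luminescence after ≥48 hr.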
TGFb inhibitor: TGF-b pathway inhibition. HepG2 CAGA-GFP TGF-b/SMAD3 reporter, GFP fluorescence, 18 h; TGF-beta stimulated, 500 pg/mL final. Potency, µM (highest dose often 46.1 µM), without a hit: at the highest dose activity, negative = inhibition, usual class: inhibitors. 410,000 tested, 1.2% active; further: potency means the concentration at half of the fitted maximal effect; on the % scale 0 is the no-effect control and ±100 the full control effect; nearly all actives have a fitted effect of over 65% in size
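GFP signal (ex488/em500-530) from TGF-beta-stimulated HEPG2 CAGA-GFP cells, 500 pg/mL final, 18 h at 37 degrees C in DMEM plus 1% FBS, normalized to unstimulated and DMSO-stimulated controls.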
HepG2 viability: HepG2 cytotoxicity, counter-screen for TGF-b inhibitors | HepG2 CAGA-GFP viability, ATP luminescence, 18 h | Potency, µM (highest dose often 46.1 µM), inactives show top-dose activity change, negative = cytotoxicity, hits mostly cytotoxic | 410,000 tested, 0.76% active | AID 588856; further: potency means the concentration at half of the fitted maximal effect
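HepG2 CAGA-GFP cells (1000/well, DMEM with 1% FBS) received compound, then TGF-beta at 500 pg/mL final, and were incubated 18 hours at 37 degrees C. Viability was read by CellTiter-Glo luminescence. Media-only wells were set as complete cell-killing and DMSO as no toxicity.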
TDP1 block: inhibitors of human tyrosyl-DNA phosphodiesterase TDP1; Q9NUW8; recombinant TDP1, AlphaScreen DNA substrate cleavage; Potency, µM (highest dose often 130 µM), for inactives: top-dose activity change, negative = inhibition, actives largely listed as inhibitors; 350,000 tested, 0.28% active; AID 485290; further: potency means the concentration at half of the fitted maximal effect; on the % scale 0 is the no-effect control and ±100 the full control effect; nearly all actives have a fitted effect of over 40% in size
Target sequence (Q9NUW8 whole entry, looked up): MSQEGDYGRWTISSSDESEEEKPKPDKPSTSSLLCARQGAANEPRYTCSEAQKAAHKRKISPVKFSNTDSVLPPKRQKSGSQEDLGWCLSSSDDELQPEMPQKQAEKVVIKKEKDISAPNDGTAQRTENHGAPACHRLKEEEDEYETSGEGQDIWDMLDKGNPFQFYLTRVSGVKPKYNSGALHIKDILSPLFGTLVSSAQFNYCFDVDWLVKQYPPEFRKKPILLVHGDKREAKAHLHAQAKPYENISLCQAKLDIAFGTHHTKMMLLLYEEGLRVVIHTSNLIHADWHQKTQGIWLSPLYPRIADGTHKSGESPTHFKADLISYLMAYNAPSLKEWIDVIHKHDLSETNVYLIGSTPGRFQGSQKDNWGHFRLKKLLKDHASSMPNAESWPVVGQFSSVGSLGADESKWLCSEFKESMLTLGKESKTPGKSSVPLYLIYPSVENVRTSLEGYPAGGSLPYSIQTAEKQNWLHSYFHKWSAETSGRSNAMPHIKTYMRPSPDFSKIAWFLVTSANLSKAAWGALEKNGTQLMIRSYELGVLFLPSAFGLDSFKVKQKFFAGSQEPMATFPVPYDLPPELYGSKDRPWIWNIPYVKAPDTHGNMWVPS
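AlphaScreen read-out: signal falls as enzyme removes the 3' tyrosine-FITC from a 5'-biotinylated DNA oligo (15 nM, 5 min, RT). Enzyme was E. coli-made recombinant Tdp1 at 1 nM, exposed to compound for 15 min beforehand; beads 10 ug/ml, 10 min.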
The depositor's hits bear a star; ? = inconclusive; . = not tested or not shown; ! = repeats disagree; [ ] = remark or other dose. Rows were chosen to be rich in hits. Some 18% of all compounds tested hit in one or more screens of this group. Unless noted, the call rests on the fitted dose curve; in most records, active means well fitted curve in the direction sought with a large enough effect; inconclusive means small, poorly fitted or top-dose-only effect, or another doubt; inactive means no such curve, though single readings can be large; an effect the other way counts as inactive or inconclusive.

SMILES	DT40 TDP1 CPT	IL1B secr inh	DT40 TDP1 no CPT	TGFb inhibitor	HepG2 viability	TDP1 block
Cc1ccc(OCC(=O)OCc2cc(=O)n3c(C)csc3n2)cc1	0%	.	-7%	-9%	-20%	5%
CCN(CC)S(=O)(=O)c1ccc(N2CC(C(=O)Nc3cccc(C(=O)NC4CC4)c3)CC2=O)cc1 (stereo unspecified)	?	-22	0%	4%	-2%	.
CCOc1ccccc1NC(=O)c1cc(CC(C)C)oc1C	23µM*	22	23µM*	-30%	-28%	3%
COc1cc2c(cc1OC)C(c1ccc(-c3ccccc3Cl)o1)=NCC2	6.5µM*	-92*	2.3µM*	?	-113%	7%
CCCC1O[C@@H]2C[C@H]3[C@@H]4CCC5=CC(=O)C=C[C@]5(C)[C@H]4[C@@H](O)C[C@]3(C)[C@]2(C(=O)CO)O1 (stereo partly specified)	-3%	-65*	?	9%	-29%	6%
COc1ccc(C(=O)NCc2cccnc2)cc1C(=O)NCc1cccnc1	18%	28	-3%	-3%	1%	11%[56.1 µM]
CCc1ccc(-n2nc(C)c3c(C)cc(=O)n(CC(=O)Nc4cc(Cl)ccc4OC)c32)cc1	0%	.	-19%	-7%	-27%	8%
O=C(Nc1ccncc1)C1CCN(S(=O)(=O)c2c(Cl)cccc2Cl)CC1	?	21	18µM*	?	-25%	1%
COc1ccc(CNC(=O)c2ccc3c(c2)CCN3S(=O)(=O)c2ccc(Cl)cc2)cc1	?	.	16µM*	-17%	-3%	7%
Nc1cc2nsnc2cc1Br	5.8µM*	-4	5.8µM*	11µM*	-78%	-6%
Cc1cc(NC(c2cccnc2)c2ccc3cccnc3c2O)no1 (stereo unspecified)	3.3µM*	143	3.7µM*	-29%	4%	7%
CCC(=O)[C@@]1(C)[C@H](C)C[C@H]2[C@@H]3CCC4=CC(=O)C=C[C@]4(C)[C@H]3[C@@H](O)C[C@@]21C	13µM*	?	16µM*	36%	-1%	.
CC(=O)NC(c1cc(Cl)c2cccnc2c1O)C(C)C (stereo unspecified)	.	.	.	6.3µM*	-27%	2%
CCn1c(=O)c2cc(C(=O)NCc3cc(OC)ccc3OC)sc2c2ccccc21	?	.	?	2.5µM*	-28%	7%
CCc1ccc(OCCNC(=O)c2ccccc2SCc2ccccc2)cc1	?	-10	21µM*	?	-52%	-3%
Cc1ccc(S(=O)(=O)N2C[C@H]3C(=O)C[C@@H](c4ccccc4F)N(S(=O)(=O)c4ccc(C)cc4)[C@H]3C[C@H]2c2ccccc2F)cc1	8.2µM*	-21	10µM*	?	-10%	.
O=C(CSc1oc(-c2ccc(F)cc2)nc1S(=O)(=O)c1ccccc1)NC1CCCCC1	?	.	?	0%	7%	6%
CCOc1ccc(CNC(=O)c2nn(-c3ccc(OC)cc3)c(=O)c3c2c2ccccc2n3C)cc1	0%	.	-7%	10%	5%	0%
CSCC[C@H](NC(=O)c1cccs1)C(=O)N1CCC2(CC1)NCCc1[nH]cnc12	-2%	-85*	2%	7%	1%	3%
COc1ccccc1CNc1ccnc(-c2cccnc2)n1	?	.	-25%	.	.	.
Cc1ccccc1NC(=O)C(C)OC(=O)CCC(=O)c1ccccc1 (stereo unspecified)	3%	?	-7%	-23%	-4%	.
Cc1cccc(C)c1NC(=O)C(c1ccccc1)N(C)CCc1ccccc1 (stereo unspecified)	?	18	18µM*	-25%	-12%	.
COc1ccc(CCNC(=O)C(=O)NCC(c2ccco2)S(=O)(=O)c2cccs2)cc1 (stereo unspecified)	13µM*	.	13µM*	26%	1%	3%
c1ccc(-c2nc(-c3cccs3)c(NC3CCCCC3)o2)cc1	.	.	.	.	.	-5%
COc1ccccc1C(=O)NC1(C(F)(F)F)C(=O)NC(C)=C1C#N (stereo unspecified)	.	.	.	7%	-17%	4%
SMILES	DT40 TDP1 CPT	IL1B secr inh	DT40 TDP1 no CPT	TGFb inhibitor	HepG2 viability	TDP1 block
COc1ccccc1N1CCN(c2nc(CNC(=O)c3ccccc3F)nc3ccccc23)CC1	?	.	8.2µM*	.	.	.
O=C(COC(=O)c1ccccc1O)NCCC1=CCCCC1	-2%	-28	18µM*	0%	0%	4%
COc1ccc(S(=O)(=O)N(C)CC(=O)NCc2ccc3c(c2)OCO3)cc1	-16%	18	2%	9%	-14%	1%
COc1ccc(/C=N\NC(=O)c2cc3c(ccc4ccccc43)o2)cc1O	?	-5	?	?	-31%	.
O=C1C=C(c2ccccc2Oc2ccccc2)C[C@@H](c2ccc3c(c2)OCO3)C1	16µM*	-58*	?	-13%	-33%	1%
Cc1ccc(S(=O)(=O)N(C)CC(=O)Nc2ncccc2C)cc1	-15%	-10	5%	38%	-82%	-2%
O=C(CSc1ccc(-c2nc3ccccc3[nH]2)cn1)Nc1ccc(S(=O)(=O)NC2CC2)cc1	26µM*	11	21µM*	-18%	-51%	2%
O=C(Nc1ccc2c(c1)OCCO2)C(C1CC1)n1c(=O)c(-c2cc3ccccc3[nH]2)nc2ccccc21 (stereo unspecified)	?	-20	?	.	.	.
CC(=O)Nc1cncc(-c2cccc(S(C)(=O)=O)c2)n1	1%	-13	-1%	-3%	-9%	.
COc1ccc(NC(=S)N2CCN(Cc3ccco3)CC2)c(OC)c1	?	0	13µM*	?	-9%	4%
CCOc1ccc(CNC(=O)c2ccc3c(c2)sc2nc(-c4ccccc4)cn23)cc1	-17%	.	-13%	-6%	4%	1%
CCCC(C)NC(=O)c1ccc(OCc2ccc(Cl)cc2)c(OC)c1 (stereo unspecified)	?	-9	8.2µM*	-14%	-39%	2%
CCOC(=O)c1c(C)c(-c2ccccc2)n(CC(=O)NCc2ccccc2)c1C	?	.	?	-4%	-2%	0%
Cc1cc(C)c(C)c(S(=O)(=O)N2C(=S)NC(=O)C2C(C)C)c1C (stereo unspecified)	2%	11	-3%	-6%	5%	2%
CCOc1ccc(/C(O)=C2/C(=O)C(=O)N(CCCN3CCOCC3)C2c2ccc(C)cc2)cc1C (stereo unspecified)	-5%	6	13%	-4%	-13%	.
Cc1ccc(COC(=O)c2ccc(-c3nnn(Cc4ccc(C)cc4)n3)cc2)cc1	.	.	.	5%	-3%	-6%

High-throughput results (PubChem BioAssay)
